# Data from PubChem BioAssay (NCI).
# Compounds without any hit were thinned out: in the full panel of roughly 83,000, 20% have a hit.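 Step 1: grow cells in 96-well plates. Step 2: add test compound at a single concentration. Step 3: incubate 48 h. Step 4: record percent growth.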 Unmarked numbers belong to inactive results. Activity calls are given as the source filed them. The calls were made as follows: active = growth percent below 10; inactive = the rest.
# What was measured:
# Test in all cases: NCI-60 one-dose screen, 48 h (100 = growth as untreated, 0 = no growth, -100 = all killed)
# Details in all cases: 10 µM unless noted
# NCI-H23 lung = system: NCI-H23 lung
# NCI-H226 lung = system: NCI-H226 lung
# NCI-H322M lung = system: NCI-H322M lung
# HOP-62 NSCLC = system: HOP-62 NSCLC
# NCI-H460 lung = system: NCI-H460 lung
# HOP-92 NSCLC = system: HOP-92 NSCLC
# NCI-H522 lung = system: NCI-H522 lung
# A549/ATCC NSCLC = system: A549/ATCC NSCLC
# 786-0 renal = system: 786-0 renal
# COLO 205 colon = system: COLO 205 colon
# DU-145 prostate = system: DU-145 prostate
# K-562 leukemia = system: K-562 leukemia
# MALME-3M melanoma = system: MALME-3M melanoma
# MDA-MB-231 breast = system: MDA-MB-231 breast
# RXF 393 renal = system: RXF 393 renal
# SF-268 CNS = system: SF-268 CNS
# SF-295 CNS = system: SF-295 CNS
# SF-539 CNS = system: SF-539 CNS
# UACC-257 melanoma = system: UACC-257 melanoma
# M14 melanoma = system: M14 melanoma
SMILES,growth (NCI-H23 lung),growth (NCI-H226 lung),growth (NCI-H322M lung),growth (HOP-62 NSCLC),growth (NCI-H460 lung),growth (HOP-92 NSCLC),growth (NCI-H522 lung),growth (A549/ATCC NSCLC),growth (786-0 renal),growth (COLO 205 colon),growth (DU-145 prostate),growth (K-562 leukemia),growth (MALME-3M melanoma),growth (MDA-MB-231 breast),growth (RXF 393 renal),growth (SF-268 CNS),growth (SF-295 CNS),growth (SF-539 CNS),growth (UACC-257 melanoma),growth (M14 melanoma)
O=[N+]([O-])c1ccc2[nH]c3nccc(NCc4cccc(Cl)c4)c3c2c1,82.3%,83.9%,77.8%,10.8%,26.8%,92.5%,50.3%,58.8%,76.4%,68.1%,64.6%,79.4%,46.4%,80.2%,66.4%,46.1%,67.3%,71.1%,85.5%,83.4%
CCN1C(=O)/C(=c2\sc3n(c2=O)C2C(NN=3)N(CC)C(=O)N2CC)c2ccccc21 (stereo not given),34.5%,103%,46.5%,32.1%,4.65% (active),39.2%,19.9%,32.8%,30.9%,-11.5% (active),7% (active),7.63% (active),49.5%,23.9%,-7.21% (active),61.7%,9.43% (active),-20.9% (active),96.5%,46.2%
COc1ccc(C2=C(CN)C(O)NC(=NCC(=O)c3ccc4ccccc4c3)N2)cc1 (stereo not given),103%,100%,104%,98.7%,114%,113%,86%,95.5%,98.5%,87.4%,107%,102%,101%,103%,112%,94.1%,98.4%,90.8%,91.3%,95.1%
COC(=O)c1nc(-c2ccc(C)cc2)oc1Sc1ccc(C)cc1,105%,104%,99.2%,94%,107%,87.9%,78.7%,97.6%,95.7%,102%,110%,82%,122%,96.1%,108%,103%,114%,96.8%,102%,93.2%
COc1cc(Nc2nc3ccccc3cc2C(=O)Nc2ccc(F)c(F)c2)cc(OC)c1OC,9.57% (active),22.1%,53%,46%,9.51% (active),1.01% (active),20.4%,22.7%,34.5%,9.14% (active),30%,16.8%,51.5%,30.5%,68.3%,40.4%,14.2%,37.9%,52.3%,24.4%
Cn1ccnc1CN1CCSC(C(=O)Nc2ccccc2)C1 (stereo not given),101%,87.1%,88.7%,81.5%,94.8%,88.7%,85.6%,83.8%,98%,112%,100%,92.1%,96.6%,104%,94.2%,95.1%,92.9%,96%,79.6%,98.1%
C=C(CNCCc1ccc(O)cc1)[C@@H]1CC[C@]2(CO)CC[C@]3(C)[C@H](CC[C@@H]4[C@@]5(C)CCC(NCCc6ccc(O)cc6)C(C)(C)[C@@H]5CC[C@]43C)[C@@H]12 (stereo not given in full),-78.2% (active),-61% (active),-90.6% (active),-90.7% (active),-79.4% (active),-88.4% (active),-73.1% (active),-82.4% (active),-89.9% (active),-91.1% (active),-98.6% (active),-72.9% (active),-88.2% (active),-87.1% (active),-91.2% (active),-81.5% (active),-92.9% (active),-88.2% (active),-80.5% (active),-85.4% (active)
COc1ccc(/C=N\Nc2nc(SCC(C)C)nc(-c3ccc(OC)cc3)c2C#N)cc1,57.2%,-14.8% (active),22.5%,-2.99% (active),-11.1% (active),15.1%,54%,11.4%,-48.2% (active),50.1%,65.2%,74.6%,60.1%,43.5%,34.5%,50.9%,-5.63% (active),52.6%,88.1%,77.6%
